Results on 40 molecules are retold here after PubChem BioAssay (EPA / NIEHS).

Inconclusive results are not listed. Activity calls are given as the source filed them. How the source made its calls: active means hit-call score of the fitted dose curve at least 0.9, where 1 is the maximum; inconclusive means response in the unintended direction; inactive means score below 0.9.

Read-out in this test: sulfotransferase (SULT2A), SULT2A1 (gene 6822)
The test is described as follows: CLD_SULT2A_48hr: CellzDirect (CLD) Gene Expression Assay for sulfotransferase (SULT2A) at 48 hours (AID 2283710).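 Further: hits raise SULT2A1 transcript above the 0.2% DMSO vehicle baseline.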 The procedure:
CLD_48hr is a cell-based, multiplexed-readout assay that uses hepatocyte, a human liver primary cell, with measurements taken at 48 hours after chemical dosing in a 96-well plate.CLD_SULT2A_48hr is one of 16 assay component(s) measured or calculated from the CLD_48hr assay. It is designed to make measurements of mRNA induction, a form of inducible reporter, as detected with chemiluminescence signals by Quantitative Nuclease Protection Assay (qNPA) technology.Data from the assay component CLD_SULT2A_48hr was analyzed at the endpoint, CLD_SULT2A_48hr, in the positive analysis fitting direction relative to DMSO as the negative control and baseline of activity. Using a type of inducible reporter, gain-of-signal activity can be used to understand changes in the reporter gene as they relate to the gene SULT2A1. Furthermore, this assay endpoint can be referred to as a primary readout. To generalize the intended target to other relatable targets, this assay endpoint is annotated to the transferase intended target family, where subfamily is sulfotransferase.
Human hepatocyte cultures were treated daily for two consecutive days with fresh dosing solutions containing appropriate concentrations of the 320 ToxCast chemicals (chemical identities were blinded to CellzDirect and other ToxCast collaborators), vehicle control (0.2% DMSO), and positive control inducers as summarized in Table 1. Due to the large number of treatment groups and chemicals examined, the ToxCast chemicals were divided into two groups (spanning two independent cultures of hepatocytes from separate donor preparations (Hu778: ToxCast plates 1 and 2; Hu776: ToxCast plates 3 and 4). Each preparation of human hepatocyte cultures was treated with respective vehicle control, medium only control, set of six positive controls/reference chemicals for the five hepatic receptor pathways, and a subset of eight of the ToxCast chemicals (indoxacarb, pyrithiobac-sodium, norflurazon, cyhalofop-butyl, methomyl, thiram, acetochlor, and propiconazole). These replicate data, coupled with internal replicates designed within the blinded ToxCast chemical library, provided additional data to evaluate interindividual differences between hepatocyte preparations and their potential impact on chemical profiles.Cell morphology and integrity were evaluated using phase-contrast microscopy as an indicator of hepatocyte cell health (Tyson & Green, 1987). Cultures for each treatment group (i.e., media, vehicle [0.2% DMSO], positive control inducers [multiple concentrations], and the ToxCast chemicals [multiple concentrations]) were observed and cell morphology was assessed relative to vehicle control cultures at each harvest time point (0, 6, 24, or 48 h). […] Images were evaluated at the conclusion of the study to assess changes in cell integrity and account for the effects of chemical exposure on uncharacteristic changes in concentration-dependent gene expression profiles. The results from these determinations of apparent cytotoxicity were annotated (yes/no) alongside the corresponding qNPA data for reference.At the conclusion of each treatment period, hepatocyte cultures (96-well) were washed with 1 volume of HBSS, lysed by addition of 25 ul ArrayPlate lysis buffer (HTG, Tucson, AZ), and 70 ul/well of Denaturation Oil, denatured by incubation at 95C for 10 min, and frozen at approximately -70C until analysis by nuclease protection assay (qNPA) (Roberts et al., 2007). For qNPA analysis, cell lysates were thawed at 50C for approximately 30 min, qNPA probes were added, and samples were incubated at 95C for 10 min to begin the detection process by denaturing the target RNA, dissociating the duplexes and secondary structure hybridization. At the conclusion of the hybridization period, S1 nuclease reagent was added to each sample to digest all nonprotected nucleotides at 50C for 60-90 min. […]
Turning to `COP(=O)(OC)O/C(C)=C/C(=O)N(C)C`, the result was inactive.

One may read the AC50 as the concentration giving half of the maximal activity seen. For `CCCN(CC)CC1COC2(CCC(C(C)(C)C)CC2)O1` (stereo not given), the AC50 was 0.0474 µM (active).

Take `CCOc1nc(F)cc2nc(S(=O)(=O)Nc3c(Cl)cccc3Cl)nn12`: the result was inactive.

`Nc1cnn(-c2ccccc2)c(=O)c1Cl`: the molecule was called inactive.

`Cn1c(-c2ccccc2)cc(-c2ccccc2)[n+]1C`: the molecule was classed as inactive.

For `CC1(C)C(C(=O)OC(C#N)c2cccc(Oc3ccccc3)c2)C1(C)C` (stereo not given), the molecule was classed as inactive.

On to `CCOc1cc(C(C)(C)C)ccc1C1COC(c2c(F)cccc2F)=N1` (stereo not given), for which the AC50 was 7.73 µM (active).

As to `CCNC(=O)NC(=O)C(C#N)=NOC`, the molecule was classed as inactive.

Consider `CC(C)(C)C(=O)C(Oc1ccc(Cl)cc1)n1cncn1` (stereo not given), for which the call was inactive.

Take `COc1cc(Cl)c(OC)cc1Cl`: the call was inactive.

In the case of `COc1cc(OC)nc(NC(=O)NS(=O)(=O)c2ncccc2OCC(F)(F)F)n1`, the call was inactive.

`COC(=O)c1c(C(F)F)nc(C(F)(F)F)c(C2=NCCS2)c1CC(C)C`: the AC50 was 1.7 µM (active).

Consider `Nc1c(Cl)c(F)nc(OCC(=O)O)c1Cl`, for which the call was inactive.

`CC(C)N1C(=O)c2ccccc2NS1(=O)=O`: the molecule was called inactive.

For the molecule `COC(=O)NC(=S)Nc1ccccc1NC(=S)NC(=O)OC`, the call was inactive.

Regarding `Cc1c(COC(=O)[C@@H]2[C@H](/C=C(\Cl)C(F)(F)F)C2(C)C)cccc1-c1ccccc1`, the AC50 was 5.45 µM (active).

On to `CCNP(=S)(OC)O/C(C)=C/C(=O)OC(C)C` (stereo not given), for which the molecule was classed as inactive.

As for `Clc1cccc(C(Cl)(Cl)Cl)n1`, the call was inactive.

As to `CCC(C)n1c(=O)[nH]c(C)c(Br)c1=O` (stereo not given), the outcome was inactive.

On to `OC(c1ccc(Cl)cc1)(c1ccc(Cl)cc1)C(Cl)(Cl)Cl`, for which the result was inactive.

On to `CC(C)Nc1nc(Cl)nc(NC(C)C)n1`, for which the result was inactive.

As for `CC(C)N1C(=O)N(c2ccccc2)CSC1=NC(C)(C)C`, the AC50 is 33.1 µM (active).

Turning to `CSC(=O)c1c(C(F)F)nc(C(F)(F)F)c(C(=O)SC)c1CC(C)C`, the molecule was classed as inactive.

For `Cc1cc(C)nc(Nc2ccccc2)n1`, the molecule was classed as inactive.

For the molecule `CCCCC(O)(Cn1cncn1)c1ccc(Cl)cc1Cl` (stereo not given), the outcome was inactive.

For the molecule `O=C1C2CC=CCC2C(=O)N1SC(Cl)(Cl)Cl` (stereo not given), the result was inactive.

As to `CCCCOCN(C(=O)CCl)c1c(CC)cccc1CC`, the call was inactive.

As to `CC(C)Oc1cccc(NC(=O)c2ccccc2C(F)(F)F)c1`, the call was inactive.

On to `O=C(Nc1ccccc1-c1ccc(Cl)cc1)c1cccnc1Cl`, for which the call was inactive.

On to `COP(=S)(OC)Oc1ccc([N+](=O)[O-])c(C)c1`, for which the result was inactive.

On to `CCN(CC)c1nc(C)cc(OP(=S)(OC)OC)n1`, for which the molecule was called inactive.

`CC1(C)C(C=C(Cl)Cl)C1C(=O)OC(C#N)c1cccc(Oc2ccccc2)c1` (stereo not given): the molecule was classed as inactive.

For `COc1ccc(-c2ccccc2)cc1NNC(=O)OC(C)C`, the call was inactive.

Take `CCCC(=NOCC)C1=C(O)CC(CC(C)SCC)CC1=O` (stereo not given): the outcome was inactive.

As to `CS(=O)(=O)c1ccc(C(=O)C2C(=O)CCCC2=O)c([N+](=O)[O-])c1`, the molecule was classed as inactive.

Turning to `O=C(O)c1c(Cl)ccc2cc(Cl)cnc12`, the molecule was classed as inactive.

Take `CCOC(=O)C(C)OC(=O)c1cc(Oc2ccc(C(F)(F)F)cc2Cl)ccc1[N+](=O)[O-]` (stereo not given): the AC50 was 4.61 µM (active).

Consider `CC1(C)CCC(=Cc2ccc(Cl)cc2)C1(O)Cn1cncn1` (stereo not given), for which the molecule was classed as inactive.

For the molecule `CC1(C)CON(Cc2ccccc2Cl)C1=O`, the molecule was called inactive.

Regarding `N#Cc1c(Cl)cccc1Cl`, the call was inactive.
